# Values joined by “and” are separate entries in the source; they are usually repeats but may differ in a detail not shown here. Equal values may be shown once. Inconclusive results are not listed. Active and inactive are the calls of the source.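 Rule for the calls, unless noted: active = z-score of at least 1.8 in each of two replicates, scored against plate mean and spread of sample wells; inactive = the rest.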
# Columns and labels:
# [1] = stimulators of nuclear beta-catenin in C2C12, primary screen, imaging, WNT3A-conditioned medium, mouse C2C12, NPC library (AID 1117326; in the data active = nuclear beta-catenin stimulation mostly above about 4.2%, no sharp cut-off; inactive = mostly below about 10%; note: reference of the scale not given here); conditions: stronger effect = higher value
# [2] = stimulators of insulin release from INS-1E, primary screen, cell-based, 5 mM glucose, NPC library (AID 1117329;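 active = compound raises insulin release from rat beta cells at 5 mM glucose, no numeric limit stated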; note: reference of the scale not given here); conditions: rat INS-1E insulin secretion, at 10 µM, stronger effect = higher value
# [3] = growth inhibition of GSK3B-pretreated HCT116 cells – cell-based, CellTiter-Glo, 0.2 to 20 µM (AID 1117336;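 active = compounds lowering colon cancer cell viability after pretreatment blocking the GSK3B kinase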); conditions: HCT116 viability after GSK3B inhibitor, at 20 µM, stronger effect = higher value
# [4] = inhibition of endothelial tube formation, primary screen, imaging, VEGF stimulated, CD31 staining, tube area, NPC library (AID 1117340;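 active = compound that reduces growth-factor-driven endothelial tube area in a mixed cell culture, no cutoff stated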); conditions: VEGF-stimulated ADSC/ECFC co-culture, at 10 µM, stronger effect = higher value
# [5] = glucagon-like peptide 1 release enhancers, primary assay, NCI-H716 cell line, NPC library (AID 1117341;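 active = compound raises GLP1 secretion from the human gut endocrine cells, with no numeric limit stated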; note: reference of the scale not given here); conditions: NCI-H716 cells, at 10 µM, stronger effect = higher value
# [6] = HCT116 colon cancer cell growth inhibition, primary screen, CellTiter-Glo luminescence, NPC library (AID 1117342;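 active = compounds that lower survival of HCT116 colon cancer cells in the luminescence readout, no numeric limit stated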); conditions: at 20 µM (top of the series)
# [7] = CellTiter-Glo luminescent readout of SW480 viability loss, NPC library primary (AID 1117343;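 active = compounds that lower viability of the colon cancer cells in the luminescence readout, with no numeric limit stated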); conditions: CellTiter-Glo luminescence; at 20 µM (top of the series) unless noted
# [8] = decreased DLD-1 cellular survival, CellTiter-Glo luminescent readout, NPC compound collection, primary HTS (AID 1117346;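 active = compounds that lower survival of DLD-1 colon cancer cells in the luminescence readout, no cutoff given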); conditions: DLD-1 viability, CellTiter-Glo luminescence; at 20 µM (top of the series)
# [9] = system: Aerobactin synthetase IucA (Klebsiella pneumoniae); experiment: IucA aerobactin synthetase inhibitors, biochemical, Tocris library, absorbance (AID 1345561; call rule not given here;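 note: 100% = enzyme without compound and 0% = no enzyme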); conditions: purified IucA enzyme assay, absorbance (OD) read-out; stronger effect = lower value;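 tested at 8 µM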
# [10] = sensitizers of A549 cells to miR-34 induction, primary screen, imaging, A549 dox-inducible miR-34, nuclei and caspase counts (AID 1347080;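 active = compounds whose cell count with miR-34 switched on is under 0.7 times the count with it off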); conditions: A549 miR-34 inducible, Hoechst nuclei count, 48 h
# [11] = viability rescue of complex I mutant cybrids, primary screen, cell-based, galactose medium, ATP luminescence (AID 1645843); conditions: complex I mutant cybrid cells, 72 h, stronger effect = higher value;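 note: positive z means more ATP and so rescue of galactose-driven cybrid death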
# [12] = liver-stage malaria parasite growth inhibition, primary screen, cell-based, HepG2, luciferase luminescence, HepG2 viability (AID 624349; in the data active = parasite load remaining mostly below about 12%, no sharp cut-off; inactive = mostly above about 10%;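 note: 100% = mean of DMSO negative control wells on the same plate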); conditions: P. berghei liver stage in HepG2, luciferase luminescence, concentration not given here; parasite load remaining: stronger effect = lower value; viability: measured here: HepG2 viability without parasites
# [13] = survival rescue of mitochondrial mutant cells in low glucose, primary screen, MELAS cybrids, Rieske KO mouse fibroblasts, CellTiter-Glo (AID 1508586;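 active = mean z-score across replicates of 1.96 or higher in either the MELAS or the Rieske mutant cell line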;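 note: z relative to plate mean and SD of compound and empty wells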)
# [14] = growth inhibition of DIPG glioma cells, dose response, cell-based, SU-DIPG-XVII, MIPE5.0, CellTiter-Glo, qHTS (AID 1347060; cut-off not given, nearly all actives have AC50 up to about 26 µM); conditions: SU-DIPG-XVII viability, CellTiter-Glo ATP luminescence
# [15] = growth inhibition of DIPG glioma cells, dose response, cell-based, SU-DIPG-XIII, MIPE4.0, CellTiter-Glo, qHTS (AID 1347061; cut-off not given, nearly all actives have AC50 up to about 37 µM;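 note: cells exposed to compound for 48 hours before readout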); conditions: SU-DIPG-XIII viability, CellTiter-Glo ATP luminescence
# [16] = SU-DIPG-XXV glioma cell viability, MIPE5.0 library, qHTS (AID 1347068; cut-off not given, nearly all actives have IC50 up to about 30 µM)
# [17] = growth inhibition of DIPG glioma cells, dose response, cell-based, JHH-DIPG-1, MIPE4.0, CellTiter-Glo, qHTS (AID 1347062; cut-off not given, nearly all actives have AC50 up to about 27 µM;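 note: cells exposed to compound for two days before readout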); conditions: JHH-DIPG-1 viability, CellTiter-Glo ATP luminescence
# [18] = biological target: NAD(+) hydrolase SARM1 (Homo sapiens) (UniProt Q6SZW1); experiment: SARM1 TIR NADase inhibitors, cell lysate, NAD-Glo luminescence (AID 1508614;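 active = compound whose remaining NAD level is above about 45 nM, limit read from the data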;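 note: higher remaining NAD means stronger inhibition of SARM1 NADase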); conditions: SAM-TIR HEK293T lysate NADase, at 1 µM, stronger effect = higher value
# NAD(+) hydrolase SARM1 (Homo sapiens), sequence (Q6SZW1 whole entry, looked up): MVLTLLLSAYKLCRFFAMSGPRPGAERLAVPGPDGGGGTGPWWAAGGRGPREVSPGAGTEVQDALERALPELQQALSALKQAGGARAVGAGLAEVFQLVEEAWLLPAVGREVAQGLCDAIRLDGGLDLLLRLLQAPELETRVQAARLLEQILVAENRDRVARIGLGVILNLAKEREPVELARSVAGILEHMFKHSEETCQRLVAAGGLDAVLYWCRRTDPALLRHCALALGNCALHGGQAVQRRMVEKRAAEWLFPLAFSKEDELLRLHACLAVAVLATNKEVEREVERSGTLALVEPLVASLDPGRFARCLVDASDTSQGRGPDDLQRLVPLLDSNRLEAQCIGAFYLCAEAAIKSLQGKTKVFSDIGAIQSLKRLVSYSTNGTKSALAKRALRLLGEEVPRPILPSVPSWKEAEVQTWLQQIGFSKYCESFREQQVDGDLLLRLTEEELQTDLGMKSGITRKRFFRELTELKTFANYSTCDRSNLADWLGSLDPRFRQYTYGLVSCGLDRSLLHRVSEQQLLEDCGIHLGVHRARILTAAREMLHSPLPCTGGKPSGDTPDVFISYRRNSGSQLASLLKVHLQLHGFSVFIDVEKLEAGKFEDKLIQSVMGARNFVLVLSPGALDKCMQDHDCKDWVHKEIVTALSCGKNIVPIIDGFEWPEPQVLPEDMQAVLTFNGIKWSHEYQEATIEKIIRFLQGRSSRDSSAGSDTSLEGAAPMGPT
# [19] = stronger effect = lower value, cell number ratio, induced over uninduced
# [20] = measured here: relative caspase fold change +Dox/-Dox
# [21] = measured here: total cells with miR-34 induction, stronger effect = lower value
# [22] = measured here: total cells without miR-34 induction
# [23] = MELAS cybrid survival, CellTiter-Glo 48 h, stronger effect = higher value
# [24] = Rieske KO mouse fibroblast survival, CellTiter-Glo 72 h
smiles,measurement,setting,value
CC(C)OC(=O)c1cc2c(OCC(O)CNC(C)(C)C)cccc2[nH]1 (stereo not given),nuclear beta-catenin stimulation,[1]; at 10 µM,0.4% (inactive)
same,nuclear beta-catenin stimulation,"[1]; stimulation, at 2 µM",5.8%
same,insulin secretion stimulation,[2],13.3% (inactive)
same,viability decrease,[3],9.2% (inactive)
same,tube area decrease,[4],1.9% (inactive)
same,GLP1 secretion stimulation,[5],4.8% (inactive)
same,inhibition of viability,[6],40.5% (active)
same,viability decrease (inhibition),[7],58.6% (active)
same,viability decrease (inhibition),[8],7.6% (inactive)
same,remaining activity,[9],116% (inactive)
same,fold change,[10]; [19],0.915 (inactive)
same,fold change,[10]; [20],0.769
same,cell count,[10]; [21],9290
same,cell count,[10]; [22],10200
same,z-score,[11],-0.48 (inactive)
CN=C(NC#N)Nc1ccc(C2=NNC(=O)CC2C)cc1 (stereo not given),parasite load remaining,[12],25% (inactive)
same,viability,[12],67%
same,nuclear beta-catenin stimulation,[1]; at 10 µM,-0.7% (inactive)
same,nuclear beta-catenin stimulation,"[1]; stimulation, at 2 µM",-0.1%
same,insulin secretion stimulation,[2],0.3% (inactive)
same,viability decrease,[3],-15.4% (inactive)
same,tube area decrease,[4],-8.1% (inactive)
same,GLP1 secretion stimulation,[5],-1.9% (inactive)
same,inhibition of viability,[6],-3.9% (inactive)
same,viability decrease (inhibition),[7],4.1% (inactive)
same,viability decrease (inhibition),[8],-10.5% (inactive)
same,remaining activity,[9],117% (inactive)
same,fold change,[10]; [19],0.976 (inactive) and 0.925 (inactive) and 0.857 (inactive)
same,fold change,[10]; [20],0.912 and 0.898 and 1.1
same,cell count,[10]; [21],6170 and 8930 and 9670
same,cell count,[10]; [22],6320 and 9660 and 11300
same,z-score,[13]; [23],0.199 (inactive)
same,z-score,[13]; [24],0.162
same,z-score,[11],0.095 (inactive) and 0.625 (inactive)
COC(=O)[C@@H]1CC2=CC(=O)CC[C@]2(C)[C@@]23O[C@@H]2C[C@@]2(C)[C@@H](CC[C@@]24CCC(=O)O4)[C@H]13,nuclear beta-catenin stimulation,[1]; at 10 µM,-0.1% (inactive)
same,nuclear beta-catenin stimulation,"[1]; stimulation, at 2 µM",1.3%
same,insulin secretion stimulation,[2],-0.55% (inactive)
same,viability decrease,[3],-0.7% (inactive)
same,tube area decrease,[4],23.1% (inactive)
same,GLP1 secretion stimulation,[5],-1.5% (inactive)
same,inhibition of viability,[6],-5.5% (inactive)
same,viability decrease (inhibition),[7],24.4% (inactive)
same,viability decrease (inhibition),[8],-7.2% (inactive)
same,remaining activity,[9],96.4% (inactive)
same,outcome,[14],inactive
same,outcome,[15],inactive
same,outcome,[16],inactive
same,fold change,[10]; [19],0.96 (inactive)
same,fold change,[10]; [20],1.45
same,cell count,[10]; [21],9220
same,cell count,[10]; [22],9600
same,z-score,[11],-0.005 (inactive)
CN=C(NC#N)NCCSCc1csc(N=C(N)N)n1,parasite load remaining,[12],42.8% (inactive)
same,viability,[12],132%
same,nuclear beta-catenin stimulation,[1]; at 10 µM,-0.6% (inactive)
same,nuclear beta-catenin stimulation,"[1]; stimulation, at 2 µM",-1.8%
same,insulin secretion stimulation,[2],0.3% (inactive)
same,viability decrease,[3],5.8% (inactive)
same,tube area decrease,[4],14.5% (inactive)
same,GLP1 secretion stimulation,[5],0% (inactive)
same,inhibition of viability,[6],-2.7% (inactive)
same,viability decrease (inhibition),[7],-14.2% (inactive)
same,viability decrease (inhibition),[8],-5.4% (inactive)
same,remaining activity,[9],91.8% (inactive)
same,fold change,[10]; [19],0.914 (inactive) and 0.897 (inactive)
same,fold change,[10]; [20],0.888 and 0.977
same,cell count,[10]; [21],8420 and 9980
same,cell count,[10]; [22],9210 and 11100
same,z-score,[13]; [23],-0.55 (inactive)
same,z-score,[13]; [24],-0.51
same,z-score,[11],0.35 (inactive) and 0.345 (inactive)
OCC(CO)N[C@H]1C[C@](O)(CO)[C@@H](O)[C@H](O)[C@H]1O,nuclear beta-catenin stimulation,[1]; at 10 µM,3.1% (inactive)
same,nuclear beta-catenin stimulation,"[1]; stimulation, at 2 µM",5.1%
same,insulin secretion stimulation,[2],-1.5% (inactive)
same,viability decrease,[3],-12.8% (inactive)
same,tube area decrease,[4],7.6% (inactive)
same,GLP1 secretion stimulation,[5],1.9% (inactive)
same,inhibition of viability,[6],5.5% (inactive)
same,viability decrease (inhibition),[7],27.3% (inactive)
same,viability decrease (inhibition),[8],1.55% (inactive)
same,remaining activity,[9],123% (inactive)
same,fold change,[10]; [19],0.876 (inactive)
same,fold change,[10]; [20],1.87
same,cell count,[10]; [21],8920
same,cell count,[10]; [22],10200
same,z-score,[11],0.245 (inactive)
C1COC(NC(C2CC2)C2CC2)=N1,parasite load remaining,[12],46.7% (inactive)
same,viability,[12],103%
same,nuclear beta-catenin stimulation,[1]; at 10 µM,0.2% (inactive)
same,nuclear beta-catenin stimulation,"[1]; stimulation, at 2 µM",-0.7%
same,insulin secretion stimulation,[2],1.6% (inactive)
same,viability decrease,[3],-1.8% (inactive)
same,tube area decrease,[4],-7.6% (inactive)
same,GLP1 secretion stimulation,[5],1.5% (inactive)
same,inhibition of viability,[6],5.7% (inactive)
same,viability decrease (inhibition),[7],-4% (inactive)
same,viability decrease (inhibition),[8],7.9% (inactive)
same,remaining activity,[9],98.2% (inactive)
same,outcome,[14],inactive
same,outcome,[15],inactive
same,outcome,[16],inactive
same,fold change,[10]; [19],0.947 (inactive) and 0.935 (inactive) and 0.925 (inactive)
same,fold change,[10]; [20],1.18 and 0.627 and 1.06
same,cell count,[10]; [21],9720 and 9420 and 10200
same,cell count,[10]; [22],10300 and 10100 and 11000
same,z-score,[13]; [23],0.462 (inactive)
same,z-score,[13]; [24],0.9
same,z-score,[11],0.365 (inactive) and -0.285 (inactive) and 0.8 (inactive)
COCCOC(=O)C1=C(C)NC(C)=C(C(=O)OC/C=C/c2ccccc2)C1c1cccc([N+](=O)[O-])c1 (stereo not given),parasite load remaining,[12],41.2% (inactive)
same,viability,[12],106%
same,nuclear beta-catenin stimulation,[1]; at 10 µM,2.6% (inactive)
same,nuclear beta-catenin stimulation,"[1]; stimulation, at 2 µM",0.8%
same,insulin secretion stimulation,[2],-0.8% (inactive)
same,viability decrease,[3],77.2% (active)
same,tube area decrease,[4],104% (active)
same,GLP1 secretion stimulation,[5],-1.2% (inactive)
same,inhibition of viability,[6],77% (active)
same,viability decrease (inhibition),[7],87.1% (active)
same,viability decrease (inhibition),[8],86.4% (active)
same,remaining activity,[9],100% (inactive)
same,fold change,[10]; [19],1.33 (inactive) and 0.874 (inactive) and 0.908 (inactive)
same,fold change,[10]; [20],0.592 and 1.2 and 1.19
same,cell count,[10]; [21],2620 and 3270 and 8480
same,cell count,[10]; [22],1970 and 3740 and 9340
same,z-score,[13]; [23],0.948 (inactive) and 0.937 (inactive)
same,z-score,[13]; [24],1.43 and 0.674
same,z-score,[11],-1.04 (inactive) and -0.7 (inactive) and -0.745 (inactive)
CC#C[C@]1(O)CC[C@H]2[C@@H]3CCC4=CC(=O)CCC4=C3[C@@H](c3ccc(N(C)C)cc3)C[C@@]21C,nuclear beta-catenin stimulation,[1]; at 10 µM,9.1% (inactive)
same,nuclear beta-catenin stimulation,"[1]; stimulation, at 2 µM",4%
same,insulin secretion stimulation,[2],1% (inactive)
same,viability decrease,[3],94.5% (active)
same,tube area decrease,[4],16.1% (inactive)
same,GLP1 secretion stimulation,[5],-3.8% (inactive)
same,inhibition of viability,[6],84.3% (active)
same,viability decrease (inhibition),[7],102% (active)
same,viability decrease (inhibition),[8],98.6% (active)
same,remaining activity,[9],115% (inactive)
same,AC50,[17],0.235 µM (active)
same,outcome,[16],inactive
same,z-score,[13]; [23],1.08 (inactive) and 0.356 (inactive)
same,z-score,[13]; [24],0.475 and 1.05
same,remaining NAD,[18],10 nM (inactive)
same,z-score,[11],0.48 (inactive) and -0.34 (inactive) and 0.325 (inactive)
CN(C(=O)c1c(O)c2ccccc2n(C)c1=O)c1ccccc1,nuclear beta-catenin stimulation,[1]; at 10 µM,0.7% (inactive)
same,nuclear beta-catenin stimulation,"[1]; stimulation, at 2 µM",0.9%
same,insulin secretion stimulation,[2],4.4% (inactive)
same,viability decrease,[3],2.2% (inactive)
same,tube area decrease,[4],-6.9% (inactive)
same,GLP1 secretion stimulation,[5],0.6% (inactive)
same,inhibition of viability,[6],-2.7% (inactive)
same,viability decrease (inhibition),[7],1.1% (inactive)
same,viability decrease (inhibition),[8],-45.2% (inactive)
same,remaining activity,[9],121% (inactive)
same,outcome,[14],inactive
same,outcome,[16],inactive
same,fold change,[10]; [19],0.967 (inactive)
same,fold change,[10]; [20],0.749
same,cell count,[10]; [21],8780
same,cell count,[10]; [22],9070
same,z-score,[11],-0.335 (inactive)

# Source: PubChem BioAssay
